Results on 92 compounds are retold here after article PMC4336329 (PLoS ONE, 2015).

Out of some 310,000 compounds screened, about 14,000 (4.5%) showed an effect of 50% or more. Effects have a minus sign here. This excerpt belongs to a sample that is enriched for strong results.
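Also: peak tail current of the secondary pulse compared with the same well before compound.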

human ether-à-go-go-related gene (hERG) potassium channel, sequence (Q12809 whole entry, looked up): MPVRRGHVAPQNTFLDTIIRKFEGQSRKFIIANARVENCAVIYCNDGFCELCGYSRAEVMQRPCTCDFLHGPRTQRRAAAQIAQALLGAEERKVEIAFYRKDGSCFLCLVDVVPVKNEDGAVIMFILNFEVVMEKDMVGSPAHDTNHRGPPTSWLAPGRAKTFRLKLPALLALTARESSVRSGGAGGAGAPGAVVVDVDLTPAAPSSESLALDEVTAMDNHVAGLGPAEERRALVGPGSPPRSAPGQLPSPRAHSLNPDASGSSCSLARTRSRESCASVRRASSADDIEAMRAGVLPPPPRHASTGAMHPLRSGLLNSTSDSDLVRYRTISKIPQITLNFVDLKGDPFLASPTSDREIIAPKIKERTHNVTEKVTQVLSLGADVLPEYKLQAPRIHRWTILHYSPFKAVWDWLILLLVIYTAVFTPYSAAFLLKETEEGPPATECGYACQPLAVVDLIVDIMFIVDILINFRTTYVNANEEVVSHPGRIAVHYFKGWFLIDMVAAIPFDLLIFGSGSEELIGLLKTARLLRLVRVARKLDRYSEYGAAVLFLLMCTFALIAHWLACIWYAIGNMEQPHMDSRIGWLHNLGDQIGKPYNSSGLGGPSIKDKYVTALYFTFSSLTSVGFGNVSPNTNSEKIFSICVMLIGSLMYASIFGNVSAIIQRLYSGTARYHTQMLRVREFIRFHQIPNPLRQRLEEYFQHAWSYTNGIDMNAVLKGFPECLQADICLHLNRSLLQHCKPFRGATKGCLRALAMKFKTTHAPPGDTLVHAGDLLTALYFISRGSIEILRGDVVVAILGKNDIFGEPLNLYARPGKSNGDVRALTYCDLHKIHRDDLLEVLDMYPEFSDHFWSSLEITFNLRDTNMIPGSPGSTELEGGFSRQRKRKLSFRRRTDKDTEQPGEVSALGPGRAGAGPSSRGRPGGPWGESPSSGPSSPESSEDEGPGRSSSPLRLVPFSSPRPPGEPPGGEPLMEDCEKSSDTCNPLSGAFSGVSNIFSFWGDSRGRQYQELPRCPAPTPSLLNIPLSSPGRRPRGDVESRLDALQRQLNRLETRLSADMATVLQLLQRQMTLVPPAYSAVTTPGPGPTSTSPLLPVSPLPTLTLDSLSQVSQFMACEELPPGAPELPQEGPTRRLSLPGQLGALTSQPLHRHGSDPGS

This assay addresses human ether-à-go-go-related gene (hERG) potassium channel (human, UniProt Q12809). Description: primary screen, population patch clamp on CHO cells stably expressing hERG; higher = less effect of the substance.
For `CCc1noc(C)c1C(=O)Nc1ccc(F)c(F)c1`, the “hERG current change (%, negative = inhibition) at 10uM” value was -15.4%.
On to `CCOc1ccc(C(c2c(NC(=O)c3ccccc3)sc(C)c2C)N2CCN(CCO)CC2)cc1` (centres unmarked), for which the “hERG current change (%, negative = inhibition) at 10uM” value is given as -21.1%.
In the case of `CCc1noc(C)c1C(=O)N1CCOCC1` it was 14.4%.
As to `Cn1c(N2CCOCC2)nc2c1c(=O)n(Cc1ccc(Cl)c(Cl)c1)c(=O)n2C`, the “hERG current change (%, negative = inhibition) at 10uM” value was -50.5%.
For the compound `O/N=C/C1=C(Cl)c2ccccc2CC1`, the “hERG current change (%, negative = inhibition) at 10uM” value was found to be -4.9%.
With `COc1ccc(NCc2nnc(SCC(=O)Nc3ccc(OC)cc3)n2C)cc1`, the “hERG current change (%, negative = inhibition) at 10uM” value is -62.3%.
Regarding `COc1ccc(N2CCN(C3CCCN(Cc4cccc(C)c4)C3)CC2)cc1` (centres unmarked), the “hERG current change (%, negative = inhibition) at 10uM” value is reported as -32.8%.
`COC(=O)c1ccccc1NC(=O)CN1CCC(C)CC1`: the “hERG current change (%, negative = inhibition) at 10uM” value is 9.3%.
For the compound `Cc1cc(=O)[nH]c(Nc2ccc(Cl)cc2)n1`, the “hERG current change (%, negative = inhibition) at 10uM” value is 15%.
For `CCOC(=O)c1sc(NC(=O)c2sc(C)nc2C)nc1C` the value was -4.49%; for `CC(C)C[C@H](NC(=O)c1[nH]cnc1C(=O)N[C@@H](C)c1ccccc1)C(=O)OC(C)(C)C`, 12.5%.
For `CC(C)NC(=O)COc1coc(CN2CCN(C(=O)c3ccco3)CC2)cc1=O` the value was 10.3%; for `CSCCC(C)N1CCC(Oc2ccc(C(=O)N3CCCC3)cc2)CC1` (centres unmarked), -31.3%; for `Cc1cc(Nc2c(C)n(C)n(-c3ccccc3)c2=O)c2ccccc2n1`, -20.3%.
On to `Cc1ccc(OCc2nc(-c3ccccn3)no2)c(Br)c1`, for which the “hERG current change (%, negative = inhibition) at 10uM” value was -22.5%.
For `C=CCn1c(-c2cccnc2Cl)nc2ccccc21` the value was 8.48%; for `O=C(CNC(=O)c1ccc(Oc2ccccc2)cc1)OC1CCCCC1=O` (centres unmarked), -72.2%; for `N#C/C(=C\c1ccc(N2CCOCC2)o1)C(=O)NCC1CCCO1` (centres unmarked), -0.262%.
In the case of `Cc1cc(C(=O)COC(=O)C2=NNC(=O)CC2)c(C)n1-c1ccc(OC(F)F)cc1` it was -48.4%; in that of `CCOC(=O)N1CCN(S(=O)(=O)c2ccc(C(=O)N(CCCN(C)C)c3nc4cc(OC)ccc4s3)cc2)CC1.Cl`, -56.2%; in that of `COC(=O)c1ccc(CSc2nnc3n(Cc4ccccc4OC)c(=O)c4ccccc4n23)o1`, -19.3%.
For `COc1cccc(CNc2nc3nc(C)c(Cl)c(C)n3n2)c1` the value was -57.9%; for `COc1cccc(-n2c(Cc3cc(=O)[nH]c(=O)[nH]3)nnc2SCC(=O)N2CCCCCC2)c1`, 0.34%; for `COC(=O)C(Cc1ccccc1)NC(=O)CCc1c[nH]c2ccccc12` (centres unmarked), -8.09%.
Take `CNCCc1ccc(OC)c(OC)c1`: the “hERG current change (%, negative = inhibition) at 10uM” value is recorded as 19.4%.
Consider `O=C(O)C(=O)O.O=[N+]([O-])c1ccccc1CN1CCN(Cc2c[nH]c3ccccc23)CC1`, for which the “hERG current change (%, negative = inhibition) at 10uM” value was -24.2%.
For `CCCCn1c(N)c(S(=O)(=O)c2ccc(C)cc2)c2nc3ccccc3nc21` the value was -0.298%.
Consider `CC(=O)N(CCS(=O)(=O)c1ccc(Cl)cc1)Cc1cccs1`, for which the “hERG current change (%, negative = inhibition) at 10uM” value is given as -0.348%.
In the case of `Cc1cccc(CC2SC(N3CCN(c4ccccc4)CC3)=NC2=O)c1` (centres unmarked) it was -53.5%; in that of `O=C(NCC(c1ccco1)N1CCCC1)c1cccc(NS(=O)(=O)c2ccccc2)c1` (centres unmarked), -5.9%.
In the case of `O=C(Cc1cccs1)N/N=C/C=C\c1ccccc1[N+](=O)[O-]` it was 13.3%; in that of `COC1(OC)N=C(N)C2(C#N)C(c3ccc(C)cc3)C12C#N` (centres unmarked), 10.1%.
Consider `COc1ccc(COc2ccc3ccc(=O)oc3c2)cc1`, for which the “hERG current change (%, negative = inhibition) at 10uM” value is given as 9.33%.
For `CC(C)C1Cc2c(sc3c2c(=O)n(Cc2ccccc2)c2nncn32)CO1` (centres unmarked) the value was -11%.
In the case of `CC1CCN(C(=O)N2c3ccccc3Sc3ccccc32)CC1` it was -5.69%; in that of `CCCn1c(CN2CCN(C(=O)OCC)CC2)nc2cc([N+](=O)[O-])ccc21`, -64%; in that of `COc1cc(OC)c(NC2=NCCCCC2)cc1Cl`, -0.664%.
In the case of `O=C(CN1CCN(Cc2ccccc2Cl)CC1)N/N=C/C=C/c1ccco1` it was -68.5%; in that of `Cc1csc(C2=C(O)CN(CCc3ccccc3)C2=N)n1`, 1.95%.
As to `O=C(/C=C/c1ccc(Cl)cc1)N(Cc1ccccc1)C1CCS(=O)(=O)C1` (centres unmarked), the “hERG current change (%, negative = inhibition) at 10uM” value was -75%.
Take `O=C(NCc1ccc(Cl)cc1)C(=O)Nc1nccs1`: the “hERG current change (%, negative = inhibition) at 10uM” value was determined as 20.7%.
With `CCN(c1ccccc1)S(=O)(=O)c1ccc(C(=O)Nc2ccncc2)cc1`, the “hERG current change (%, negative = inhibition) at 10uM” value is given as -68.7%.
On to `COc1ccc(C(=O)c2c3ccc(OC)cc3[n+]([O-])n2CCCC(N)=O)cc1`, for which the “hERG current change (%, negative = inhibition) at 10uM” value is -34.9%.
For `CCOC(=O)N1CCN(CC(O)c2ccc3cc[nH]c3c2)CC1` (centres unmarked) the value was -30.4%.
For `COc1cc(OC)c(OC)cc1CN1CCCC(C(=O)c2ccc3c(c2)OCO3)C1` (centres unmarked) the value was -67.1%; for `CC(=O)N1CCN(C2=NC(=O)/C(=C/c3ccc(OS(=O)(=O)c4ccccc4)cc3)S2)CC1`, -69.6%; for `Cc1ccc(C)c(N2CCN(CCCc3ccccc3)CC2)c1`, -59.9%.
In the case of `COc1cc(C(CCN2CCCC2)c2c(OC)cc(OC)c3ccc(=O)oc23)cc(OC)c1OC` (centres unmarked) it was -69.2%; in that of `CC1(C)SC(=S)N(NC(=O)Nc2ccccc2)C1N(O)C(=O)Nc1ccccc1` (centres unmarked), 12.7%.
In the case of `CN(C)CCOc1cc(Cl)cc(Cl)c1`, the “hERG current change (%, negative = inhibition) at 10uM” value was 7.27%.
For `CCOC(=O)c1cc(-c2ccccc2)sc1N` the value was 0.819%.
Consider `CCOc1ccc(C(=O)NCC(=O)Nc2ncccc2C)cc1OCC`, for which the “hERG current change (%, negative = inhibition) at 10uM” value was 18%.
`O=C(Cc1ccc(Cl)cc1)Nc1ccc(C(=O)N2CCCCC2)cc1`: the “hERG current change (%, negative = inhibition) at 10uM” value is 14.5%.
With `Cc1ccc(S(=O)(=O)N(CC(=O)NCc2ccccn2)c2ccc(Cl)cc2)cc1`, the “hERG current change (%, negative = inhibition) at 10uM” value is -29.7%.
For `CCOc1ccc(NC(=O)CN(C)C(=O)C2CCN(c3ncnc4sc(C)c(C)c34)CC2)cc1OCC`, the “hERG current change (%, negative = inhibition) at 10uM” value is recorded as -58.2%.
With `O=C1CC2(CCCCCC2)Oc2ccc(Cl)cc21`, the “hERG current change (%, negative = inhibition) at 10uM” value is 9.01%.
As for `COc1ccc(CCNC(=S)Nc2ccc(S(=O)(=O)Nc3ncccn3)cc2)cc1OC`, the “hERG current change (%, negative = inhibition) at 10uM” value was 21.2%.
In the case of `COc1ccc(C(c2sc3nc(C)nn3c2O)N2CCC3(CC2)OCCO3)cc1` (centres unmarked) it was -2.74%.
Turning to `Cc1ccccc1-n1c(SCc2cc(=O)n3ccccc3n2)nc2[nH]ncc2c1=O`, the “hERG current change (%, negative = inhibition) at 10uM” value is listed as -35.2%.
Regarding `COc1ccc(-c2nnnn2-c2ccccc2OC)cc1`, the “hERG current change (%, negative = inhibition) at 10uM” value is listed as -9.02%.
For `COc1ccccc1/C=C/C=N/N1CCN(Cc2ccccc2)CC1` the value was -8.94%; for `Fc1ccccc1NC(=S)NNc1ncc(C(F)(F)F)cc1Cl`, 21.2%.
On to `O=C(CSc1nccc(=O)[nH]1)Nc1ccc2c(c1)OCCO2`, for which the “hERG current change (%, negative = inhibition) at 10uM” value amounted to 51.6%.
As for `Cc1ccc(Cl)cc1N1CCN(Cc2nnnn2Cc2ccco2)CC1`, the “hERG current change (%, negative = inhibition) at 10uM” value came to -37.9%.
In the case of `Cc1ccc(SCCN2CCN(CCc3ccccc3)CCC2=O)cc1` it was -69.6%.
In the case of `Cc1ccc(S(=O)(=O)NCCC(=O)N2CCCCCC2)cc1` it was 1.86%; in that of `CCn1c(COc2ccc(C)cc2)nnc1SCc1ccc(C#N)cc1`, -59.6%; in that of `Cc1ccccc1N=C1SCCN1C(=O)CN1C(=O)NC2(CCCC2)C1=O`, -21.7%.
In the case of `Cc1ccccc1Nc1nc(N)nc(CN2CCN(Cc3ccc4c(c3)OCO4)CC2)n1`, the “hERG current change (%, negative = inhibition) at 10uM” value is listed as -68%.
For `C=CCn1c(Oc2ccc(C=O)cc2OCC)nc2c1c(=O)n(C)c(=O)n2C` the value was 24.4%.
As for `CCOc1ccc(CN(C)C(=O)c2ccc(NC(=O)CC3SC(N4CCCC4)=NC3=O)cc2)cc1` (centres unmarked), the “hERG current change (%, negative = inhibition) at 10uM” value is reported as 7.53%.
In the case of `O=C(CCC1CCCN(C(=O)c2ccncc2)C1)NCc1ccc(F)c(F)c1` (centres unmarked) it was -1.99%.
In the case of `O=C(OCC(=O)N1CCc2ccccc21)C1CCCN1S(=O)(=O)c1ccc(Cl)cc1` (centres unmarked) it was -17.8%.
In the case of `Cc1ccc(/C=N/NC(=O)c2nnn(-c3nonc3N)c2C(C)C)o1` it was -4.22%.
With `O=C(CCCc1nc2ccccc2s1)N1CCN(c2ccccc2F)CC1`, the “hERG current change (%, negative = inhibition) at 10uM” value is given as -31.3%.
Take `CNC(=O)C(=O)NCC1CCCN1S(=O)(=O)c1cccs1` (centres unmarked): the “hERG current change (%, negative = inhibition) at 10uM” value is listed as 12.4%.
On to `O=c1c2ccccc2ncn1-c1ccccc1[N+](=O)[O-]`, for which the “hERG current change (%, negative = inhibition) at 10uM” value is on record as 11.9%.
For `O=C(c1cccc(S(=O)(=O)N2CCCC2)c1)N(Cc1ccco1)C1CCS(=O)(=O)C1` (centres unmarked) the value was -21.8%; for `COc1cc(OC)cc(C(=O)Nc2cccc(NC(=O)c3ccccc3)c2)c1`, -27.3%.
On to `O=[N+]([O-])c1ccc(Oc2cnc3ccccc3n2)cc1`, for which the “hERG current change (%, negative = inhibition) at 10uM” value is on record as 7.44%.
Turning to `O=C(CSc1nc2ccccc2[nH]1)N1CCN(c2ccc(F)cc2)CC1`, the “hERG current change (%, negative = inhibition) at 10uM” value is listed as -55.6%.
In the case of `O=C(CSCc1ccc(Br)cc1)N1CCOCC1` it was 3.5%; in that of `COc1ccc(CCNC2CCC(c3ccccc3)CC2)cc1` (centres unmarked), -70.8%.
For `CC(=O)N1CCN(c2ccc(N=Cc3c(O)n(-c4ccc(Cl)cc4)c(=O)[nH]c3=O)cc2)CC1` the value was 1.55%; for `O=C(OCC(=O)N(Cc1ccccc1)Cc1ccccc1)c1ccccc1O`, 5.67%.
In the case of `CC(=O)c1cccc(NC(=O)c2ccc3ccccc3c2)c1` it was 6.07%.
With `CCN(CC)CCNC(=O)c1sc2nc(-c3ccccc3)cn2c1C`, the “hERG current change (%, negative = inhibition) at 10uM” value is -67.4%.
For `COc1ccc(Nc2nc(NCCO)nc(N3CCCC3)n2)cc1` the value was -38.3%; for `COC(=O)C(Cc1ccccc1)NC(=O)c1ccc(C)cc1` (centres unmarked), 5.08%.
For `Cc1nc2c(ccc3nc(NC(=O)c4ccc(S(=O)(=O)N(C)C)cc4)sc32)s1`, the “hERG current change (%, negative = inhibition) at 10uM” value was 15.2%.
Turning to `CCN(CC)CCCN(Cc1cc2cc3c(cc2[nH]c1=O)OCO3)C(=S)NCc1ccco1`, the “hERG current change (%, negative = inhibition) at 10uM” value worked out at -38.2%.
Take `Cc1ccc(C)c(OCC(O)CN2CCc3ccccc3C2)c1C.Cl` (centres unmarked): the “hERG current change (%, negative = inhibition) at 10uM” value is listed as -65.3%.
